Only some compounds are listed: those with a hit (about 19% of all), similar ones and a draw of the others.
HT1080 IDH1KD tx: HT-1080 IDH1 knockdown cell toxicity (counter line) | HT-1080 IDH1 knockdown viability, ATP luminescence, 48 h | Potency, µM (top dose mostly 46.1 µM), actives largely listed as cytotoxic | actives 2% (n = 360,000) | AID 686971
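Viability of IDH1-knockdown HT-1080 fibrosarcoma cells was assessed by CellTiter-Glo after 48 h at 37 °C with titrated compound; concentration-effect curves were classified by fit quality and response size.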
DT40 TDP1 no CPT: qHTS for Inhibitors of human tyrosyl-DNA phosphodiesterase 1 (TDP1): qHTS in cells in absence of CPT; AID 686978, 2013; actives 15% (n = 420,000); DT40 Tdp1-/- hTDP1 cells, no CPT, ATP luminescence, 48 h; Potency, µM (titrated, usually from 46.2 µM), most hits filed as inhibitors; note: nearly all actives have a fitted effect of over 55% in size
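Readout: luminescence from CellTiter-Glo after 30 min in the dark at RT. Cells: DT40 Tdp1-/- with stable hTDP1, 400/well. Exposure: compounds alone, ≥48 hr, 37 °C.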
KB-3-1 cytotox: KB-3-1 parental cell cytotoxicity; actives 1.4% (n = 400,000); KB-3-1 viability, CellTiter-Glo ATP luminescence, 72 h; Potency, µM (highest dose often 46.1 µM), usual class: cytotoxic; note: nearly all actives have a fitted effect of over 60% in size
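Cytotoxicity measured as CellTiter-Glo luminescence after 72 h at 37 C. Compound titrations were pinned onto drug-naive KB-3-1 parental adenocarcinoma cells grown in DMEM with 10% FBS, and normalized data fitted to concentration-response curves.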
KB-V1 MDR tox: kills drug-selected multidrug resistant KB-V1 cells; Potency, µM (series often up to 46.1 µM), most hits filed as cytotoxic; KB-V1 MDR cells viability, CellTiter-Glo, 72 h; actives 3.4% (n = 400,000); note: nearly all actives have a fitted effect of over 60% in size
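Luminescent ATP read-out (CellTiter-Glo, 10 min) measures survival of drug-selected KB-V1 MDR cells after 72 h, 37 degrees C compound exposure. Medium: phenol-red-free DMEM, 10% FBS. Values from fitted concentration-response curves.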
HT1080-NT tox: kills 2HG-producing HT-1080-NT fibrosarcoma cells; Potency, µM (top dose mostly 46.1 µM), hits mostly cytotoxic; HT-1080-NT fibrosarcoma viability, CellTiter-Glo ATP luminescence, 48 h; actives 1.6% (n = 360,000); AID 686970;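 note: NT is the 2HG producing partner of a matched IDH1 knockdown line; nearly all actives have a fitted effect of over 55% in size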
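Luminescent CellTiter-Glo readout after 48 hours of compound exposure at 37 degrees C defined viability of HT-1080-NT cells. Activity was normalized to DMSO wells and cell-free media wells; concentration-response curves were fitted and assigned curve classes.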
TDP1 cell CPT: growth inhibition of DT40 Tdp1-/-;hTDP1 cells with camptothecin (screen for TDP1 inhibitors) | chicken DT40 Tdp1-/-;hTDP1 cells + 20 nM CPT, ATP luminescence, 48 h | Potency, µM (titrated, usually from 46.2 µM), usual class: inhibitors | actives 12% (n = 420,000) | AID 686979; note: nearly all actives have a fitted effect of over 55% in size
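Cell growth measured by CellTiter-Glo luminescence after a minimum 48 h, 37 C compound exposure with 20 nM CPT in Tdp1-knockout DT40 cells stably expressing hTDP1, seeded 400/well; qHTS titration format.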
Each line names hits and unclear results; the compound was inactive in the other large screens; ! = a repeat was not active. Calls come from the whole dose curve; as a rule, active = well fitted curve in the direction sought with a large enough effect; inconclusive = small, poorly fitted or top-dose-only effect, or another doubt; inactive = no such curve, though single readings can be large; an effect the other way counts as inactive or inconclusive.

c1ccc(CSc2nnnn2-c2ccccc2)cc1	HT1080 IDH1KD tx inconclusive
CCN(CC(=O)Nc1c(F)cccc1F)C(=O)c1n[nH]c2ccccc12	none
CC(=O)N(Cc1cc2c(C)cc(C)cc2[nH]c1=O)C1CCCCC1	none
O=C(COc1ccc2oc3c(c2c1)CCCC3)Nc1ccc(Cl)cc1	DT40 TDP1 no CPT inconclusive, TDP1 cell CPT inconclusive (no result: HT1080 IDH1KD tx, HT1080-NT tox)
COc1ccc(S(=O)(=O)Nc2ccc3c(c2)C(=O)N([C@H](C)CO)C[C@H](C)[C@@H](CN(C)S(C)(=O)=O)O3)cc1	none
O=[N+]([O-])c1ccc(/C=C/c2ccc3cccc(O)c3n2)cc1	HT1080 IDH1KD tx inconclusive, DT40 TDP1 no CPT 16µM, KB-3-1 cytotox inconclusive, HT1080-NT tox inconclusive, TDP1 cell CPT 21µM
CCC(CC)C(=O)Nc1cccc(-c2ccc3nncn3n2)c1	none
Cc1ccccc1NC(=O)CSc1nc2ccc(NC(=O)CCc3ccccc3)cc2s1	DT40 TDP1 no CPT 9.2µM, TDP1 cell CPT inconclusive (no result: HT1080 IDH1KD tx, HT1080-NT tox)
CCn1c(SCC(=O)NC2(C#N)CCCCC2)nc2ccccc2c1=O	KB-V1 MDR tox inconclusive
O=C1CC(c2ccc(O)cc2)Oc2cc(O)cc(O)c21 (configuration not stated)	none
O=c1[nH]c(SCc2nc3ccccc3c(=O)n2-c2ccccc2)nc2ccccc12	HT1080 IDH1KD tx inconclusive, DT40 TDP1 no CPT inconclusive, HT1080-NT tox inconclusive, TDP1 cell CPT 12µM
Cc1cc(C)n(CC(=O)N/N=C/c2ccc([N+](=O)[O-])s2)n1	HT1080 IDH1KD tx inconclusive, DT40 TDP1 no CPT inconclusive, KB-3-1 cytotox inconclusive, KB-V1 MDR tox inconclusive, HT1080-NT tox inconclusive, TDP1 cell CPT 23.1µM
Cc1c(C(=O)NCCN2CCOCC2)oc2ccccc12	none
CCN1CCN(c2cc(C)c3cc(NC(=O)c4ccc(OC)c(OC)c4)ccc3n2)CC1	HT1080 IDH1KD tx inconclusive, DT40 TDP1 no CPT 16µM, KB-3-1 cytotox 3.7µM!, KB-V1 MDR tox 4.1µM!, TDP1 cell CPT 15µM
CCOC(=O)C1=C(C)Nc2ncnn2C1c1cc(Br)ccc1F (configuration not stated)	HT1080 IDH1KD tx inconclusive, DT40 TDP1 no CPT 25.9µM, KB-3-1 cytotox inconclusive, KB-V1 MDR tox 20.6µM, TDP1 cell CPT inconclusive
Nc1nc2c(ncn2CCC(CO)CO)c(=O)[nH]1	DT40 TDP1 no CPT 1.7µM, TDP1 cell CPT 0.67µM (no result: HT1080 IDH1KD tx, KB-3-1 cytotox, KB-V1 MDR tox, HT1080-NT tox)
COc1ccc(/C=N/NC(=O)CCn2nc(C)cc2C)cc1O	none
N#CC[C@H](c1ccccc1)N1CCN(Cc2ccccc2)CCC1=O	KB-V1 MDR tox inconclusive
Cc1nc([N+](=O)[O-])c(N2CCOCC2)n1Cc1ccccc1	none
CCCCn1c(N)c(N(CC(C)C)C(=O)c2ccc(S(=O)(=O)N3CCCCC3)cc2)c(=O)[nH]c1=O	none
CC1(C(=O)O)CCC(C(=O)N2CCCCC2)C1(C)C (configuration not stated)	none
C=CCn1c(-c2ccc(OC)c(OC)c2)n[nH]c1=S	KB-3-1 cytotox inconclusive, KB-V1 MDR tox 16µM
COC(=O)c1c(NC(=O)c2cc(OC)c(OC)c(OC)c2Br)sc2c1CCC(C)C2 (configuration not stated)	DT40 TDP1 no CPT 20.6µM, TDP1 cell CPT inconclusive (no result: HT1080 IDH1KD tx, HT1080-NT tox)
CC(C)c1ccc(NC(=O)CN2C(=O)C3(SCC(=O)N3c3ccc(F)cc3)c3ccccc32)cc1 (configuration not stated)	DT40 TDP1 no CPT inconclusive, KB-3-1 cytotox inconclusive, TDP1 cell CPT inconclusive (no result: HT1080 IDH1KD tx, HT1080-NT tox)
CCCCN(CCCC)CC(O)Cn1cc(/C=C/C(=O)c2ccccc2)c2ccccc21 (configuration not stated)	DT40 TDP1 no CPT 10µM, KB-3-1 cytotox inconclusive, KB-V1 MDR tox inconclusive, TDP1 cell CPT 10µM (no result: HT1080 IDH1KD tx, HT1080-NT tox)
CCN(c1ccccc1)S(=O)(=O)c1ccc(OC)c(NC(=O)Cn2cnc3c2c(=O)n(C)c(=O)n3C)c1	DT40 TDP1 no CPT inconclusive, TDP1 cell CPT inconclusive
Cc1c(NC(=O)c2ccc(S(=O)(=O)N(C)C)cc2)cccc1-n1cnnn1	DT40 TDP1 no CPT inconclusive, KB-V1 MDR tox inconclusive
CC(OC(=O)c1ccccc1NS(=O)(=O)c1cccc(N)c1)C(=O)N(C)Cc1ccccc1 (configuration not stated)	DT40 TDP1 no CPT 23.1µM, KB-3-1 cytotox inconclusive, KB-V1 MDR tox 3.66µM, TDP1 cell CPT inconclusive
COc1cc(CN2CCCC(C(=O)c3ccc(C(C)(C)C)cc3)C2)cc(OC)c1O (configuration not stated)	HT1080 IDH1KD tx inconclusive, DT40 TDP1 no CPT inconclusive, HT1080-NT tox inconclusive, TDP1 cell CPT inconclusive

High-throughput results as filed in PubChem.
